Assay outcomes from PubChem.
PME-1 primary – PME-1 inhibitors via competitive probe labeling, primary screen, biochemical, fluorescence polarization, FP-Rh probe, HTS | AID 2130, 2009 | 320,000 compounds, 0.53% hits | inhibition, % at 5.9 µM | recombinant PME-1 | Protein phosphatase methylesterase 1 (Homo sapiens), Q9Y570;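 active = inhibition above the campaign mean of all compounds plus 3 SD, cut at about 26% in these data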;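 note: competitive labeling of PME-1 active site by serine hydrolase directed probe; 0% = PME-1 with DMSO and 100% = wells lacking PME-1 enzyme; inhibitors block probe labeling so polarization falls and inhibition rises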
GSTO1 inh – inhibitors of recombinant GSTO1, primary screen, counter-screen for RBBP9 inhibitor project, biochemical, fluorescence polarization; inhibition, % at 5.96 µM; 300,000 compounds, 1.1% hits; activity-based probe fluorescence polarization; Glutathione S-transferase omega-1 (Homo sapiens), P78417;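 active = inhibition above the campaign mean inhibition plus 3 SD, cut at about 35% in these data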;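 note: 0% = GSTO1-1 with DMSO and 100% = wells lacking GSTO1-1 enzyme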
Target sequence (P78417 whole entry, looked up): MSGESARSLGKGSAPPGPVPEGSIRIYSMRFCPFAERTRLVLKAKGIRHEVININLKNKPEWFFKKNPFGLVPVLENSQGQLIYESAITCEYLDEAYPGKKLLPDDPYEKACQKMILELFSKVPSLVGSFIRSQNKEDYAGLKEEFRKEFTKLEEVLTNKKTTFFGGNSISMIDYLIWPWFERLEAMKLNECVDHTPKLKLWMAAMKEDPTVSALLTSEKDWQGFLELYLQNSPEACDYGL
LYPLA1 counter – LYPLA1 inhibitors, primary screen, counter-screen for PME1 inhibitor project, biochemical, fluorescence polarization, FP-Rh probe ABPP. recombinant LYPLA1. Acyl-protein thioesterase 1 (Homo sapiens), O75608. inhibition, % at 5.9 µM. AID 2174, 2009. 320,000 compounds, 0.16% hits;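 active = inhibition above the mean of all tested compounds plus 3 SD, set per campaign, cut at about 14% in these data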;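 note: inhibitors block serine hydrolase probe labeling of LYPLA1 so polarization falls; 0% = enzyme with DMSO and 100% = wells lacking LYPLA1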
Target sequence (O75608 whole entry, looked up): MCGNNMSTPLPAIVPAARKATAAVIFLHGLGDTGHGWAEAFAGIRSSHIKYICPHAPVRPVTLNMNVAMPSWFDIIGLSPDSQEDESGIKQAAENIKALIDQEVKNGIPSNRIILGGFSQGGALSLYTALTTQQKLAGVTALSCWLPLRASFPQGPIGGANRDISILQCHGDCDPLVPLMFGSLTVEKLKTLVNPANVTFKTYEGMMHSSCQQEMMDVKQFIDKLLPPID
Fam108B counter – mouse Fam108B serine hydrolase inhibitors, primary screen, counter-screen for RBBP9 inhibitor project, biochemical, fluorescence polarization. recombinant Fam108B, FP-Rh probe fluorescence polarization. inhibition, % at 9.51 µM. 300,000 compounds, 0.33% hits;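 active = inhibition above the screen mean inhibition plus 3 SD, computed separately per campaign, cut at about 18% in these data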;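 note: inhibitors lower polarization as less probe binds the enzyme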
LYPLA2 counter – LYPLA2 inhibitors, primary screen, counter-screen for PME1 inhibitor project, biochemical, fluorescence polarization, FP-Rh probe ABPP; AID 2177, 2009; inhibition, % at 5.9 µM; 320,000 compounds, 0.38% hits; Acyl-protein thioesterase 2 (Homo sapiens), O95372; recombinant LYPLA2;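 active = inhibition above the screen-wide mean plus 3 SD, limit set per campaign, cut at about 26% in these data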;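 note: 0% = LYPLA2 with DMSO and 100% = wells lacking LYPLA2 enzyme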
PAD4 FP inh – human PAD4 inhibitors, primary screen, biochemical, fluorescence polarization, 1536-well format; recombinant PAD4, RCA probe fluorescence polarization; inhibition, % at 6.36 µM; 330,000 compounds, 0.41% hits; AID 485272, 2010;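 active = percent inhibition above a cutoff equal to the mean of all tested compounds plus 3 SD, cut at about 15% in these data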;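 note: 0% = PAD4 with RCA probe and DMSO and 100% = probe without PAD4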
Active calls of the source: *; x = no result given. In the library only some 1.8% were active in any assay of this set; here they are far more common.

SMILES | PME-1 primary | GSTO1 inh | LYPLA1 counter | Fam108B counter | LYPLA2 counter | PAD4 FP inh
Brc1ccc(C=Nc2ccc(Nc3ccccc3)cc2)s1 | -1 | 37* | 1 | 3 | 4 | 24*
O=C(O)c1ccccc1-c1ccccc1C(=O)Nc1ccc(-c2nc3cc(Cl)ccc3o2)cc1 | 31* | -137 | -14 | -19 | -22 | -7
O=C([C@@H]1CCCN1C(=O)c1cccs1)N1CCN(S(=O)(=O)c2cccc(F)c2)CC1 | 1 | x | -2 | x | -2 | -3
Oc1ccccc1/C=N/Nc1cc(N2CCCC2)nc(N2CCCC2)n1 | 16 | 73* | -5 | 8 | -6 | -11
Cc1ccsc1CN(C)C(=O)CN1C(=O)NC2(CCCc3ccccc32)C1=O (centres undefined) | 1 | x | -2 | x | 2 | -4
COc1ccc(C)cc1NC(=O)NNC(=O)c1cc2ccccc2cc1O | 26* | 3 | -14 | 12 | -8 | -8
O=C1Nc2cc(C(F)(F)F)ccc2N2CCCCC12 (centres undefined) | -2 | 16 | -2 | -3 | -4 | 3
COC(=O)C1=COC(C)C2CN3CCc4c([nH]c5cc(OC)c(OC)cc45)C3CC12 (centres undefined) | 0 | 10 | 3 | 0 | 7 | 0
CN1CCC(OC(=O)c2ccccc2)CC1 | 9 | 20 | 0 | 26* | 5 | -1
COC(=O)CCCC1=CC2=C(c3ccccc3)C(=O)C(C)(OC(=O)C3CCCC3)C(=O)C2=CN1c1ccccc1 (centres undefined) | 1 | 35* | -4 | 0 | -3 | -8
CC(=O)Nc1ccc(NC(=O)Nc2ccc3c(c2)N(C)C(=O)CS3)cc1 | 22 | 3 | -2 | 4 | 9 | -7
Cc1ccc(N=Nc2c(N)n(-c3ccccc3)[nH]c2=O)cc1 | 35* | 9 | -1 | 2 | 3 | 2
Cc1ccc2cc(C#N)c(SCc3nnc(-c4ccccc4[N+](=O)[O-])o3)nc2c1 | 35* | 3 | -5 | 4 | -8 | 2
Oc1ccc(O)c(Cc2nc3ccccc3s2)c1 | -1 | 61* | -1 | 1 | -2 | -7
CCC1(c2ccc(F)cc2)NC(=O)N(CC(=O)c2cc(C)n(C3CC3)c2C)C1=O (centres undefined) | 4 | -1 | 2 | 1 | 4 | -7
CN1c2ccccc2C(C)(C)C12CC(c1ccc(Cl)c(S(=O)(=O)N3CCCC3)c1)=NO2 (centres undefined) | 5 | 5 | 1 | -3 | -1 | -2
CC/C(=N/Nc1cccc(C)c1)c1cnnc(SC)n1 | 5 | 50* | 0 | -3 | 4 | -12
COc1ccc(C2CC(c3ccc(OC)c(OC)c3)=NN2S(C)(=O)=O)cc1 (centres undefined) | 33* | -2 | -3 | -4 | 4 | -3
Cc1cc(N/N=C/c2ccccc2O)nc(-c2ccccc2O)n1 | 19 | -15 | -19 | 19* | -11 | -8
Cc1[nH]n(-c2ccccc2)c(=O)c1C(C[N+](=O)[O-])c1ccc(F)cc1 (centres undefined) | 5 | 59* | 0 | 0 | 0 | 14
CCOC(=O)c1cc(=O)c2ccc(OCC(=O)Nc3ccc(F)cc3)cc2o1 | 7 | 8 | 1 | -2 | 5 | 0
COc1ccc(OC)c(N2C(=O)CC(Cc3ccc(C)cc3)C2=O)c1 (centres undefined) | 31* | -2 | -5 | -1 | 2 | 0
CCCc1cc(=O)[nH]c(SCC(=O)c2ccc(S(=O)(=O)N3CCCC3)cc2)n1 | 5 | 37* | 1 | 0 | 2 | -1
CCCCn1c(NC(=O)c2ccc(F)cc2)c(C#N)c2nc3ccccc3nc21 | 20 | 67* | 60* | 56* | 61* | 70*
COc1ccc(OCCn2cc(/C=N/NC(=O)c3ccncc3)c3ccccc32)cc1 | 32* | -5 | -7 | 9 | 39* | -6
SMILES | PME-1 primary | GSTO1 inh | LYPLA1 counter | Fam108B counter | LYPLA2 counter | PAD4 FP inh
CC(C)(Cc1cccc(CC(C)(C)C(=O)O)c1)C(=O)O | 1 | 2 | 2 | 0 | 0 | -2
COc1ccc(Cc2nnc(SCC(=O)c3ccccc3)o2)cc1 | -1 | 19 | -4 | -4 | 8 | 3
O=c1c(-c2ccccc2)c(-c2ccccc2)oc2cc(O)cc(O)c12 | -4 | -10 | -5 | 8 | -7 | -3
NS(=O)(=O)c1ccc(CCNC(=O)CNCCc2ccccc2)cc1 | -4 | 2 | 2 | 2 | 4 | -8
O=C1CN(C(=O)c2ccccc2F)C(c2ccccc2)c2cc(F)ccc2N1 (centres undefined) | 30* | 3 | 2 | 1 | 9 | 1
C[C@H](NC(=O)OC(C)(C)C)c1nnc(SCC(=O)Nc2cccc(Cl)c2)o1 | 4 | 0 | -3 | -1 | -1 | -1
Cc1nc2ccccc2c(=O)n1/N=C/c1ccc2ccccc2c1O | -2 | 67* | -1 | 3 | 5 | -7
CCCc1ccc(-c2csc(NC(=O)C3=COCCO3)n2)cc1 | -12 | x | -4 | x | -7 | 3
CC(C)Cc1nnc(NC(=O)CSc2nc(O)c(-c3ccccc3)c(=O)[nH]2)s1 | 3 | 71* | -1 | -2 | -3 | 8
CC(C)NC(=O)C(=O)NCCCN1CCOCC1 | -6 | 5 | -2 | 2 | -1 | -2
CCc1ccc(NC(=O)c2ccccc2NC(=O)C2CCCO2)cc1 (centres undefined) | 1 | 4 | -1 | 0 | 1 | -2
COc1ccccc1CNC(=O)/C(C#N)=C/c1ccc(OC)c(OC)c1OC | -9 | 1 | -2 | -2 | 2 | -2
O=c1[nH]cc(N=Cc2cc(Cl)cc(Cl)c2O)c(=O)[nH]1 | 2 | 42* | 3 | -1 | 6 | -9
Cc1cc(C(=O)CC#N)c(C)n1-c1ccc(OC(F)F)cc1 | 36* | -14 | -3 | 5 | 6 | -10
O=C(Nc1ccncc1)C1CCN(S(=O)(=O)c2ccc(Cl)c(C(F)(F)F)c2)CC1 | 1 | x | -7 | x | -4 | 1
CC(=O)N(C)C1=C(N2CCOCC2)C(=O)c2ccccc2C1=O | 0 | 59* | -1 | -1 | 2 | -18
Cc1ccc(Cl)cc1N1CCN(C(=O)Cc2ccc(-n3c(=O)[nH]c4ccsc4c3=O)cc2)CC1 | 4 | 3 | 2 | 6 | 34* | 4
Cc1ccc(NC(=O)CN2C(=O)N/C(=C\c3ccco3)C2=O)cc1 | x | x | x | x | x | 0
COc1ccc(-n2c(C)cc(C(=O)CCl)c2C)cc1 | 10 | 97* | 1 | 1 | -2 | 2
